The record followed here is PubChem BioAssay (NCATS).

A short description of assay [1]: MultiTox-Fluor Cytotoxicity Assay - LYMP1-002 - Dead Cells (AID 960).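 Also: cells exposed to compound for 16 h at 37 °C; 0% = DMSO and 100% = tetraoctylammonium bromide; nearly all actives have a fitted effect of over 60% in size.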 A digest of the protocol:
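Cells were plated, rested 5 hr, then treated with compound dilution series for 16 hr at 37 C. After adding substrate reagent and 60 min at room temperature, dead-cell protease fluorescence gave concentration-response curves fitted by the Hill equation.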

Assay [2] deals with Lysosomal acid glucosylceramidase (Homo sapiens) (UniProt P04062). In words: Glucocerebrosidase-p2 (AID 348; in the data active = potency below about 10 µM; also: potency is read from the fitted curve at half-maximal effect). As to conditions: purified GBA, blue fluorogenic substrate, 40 min. A digest of the protocol:
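Normal human glucocerebrosidase (0.2 nM) with blue fluorogenic substrate (80 uM final) in citrate/phosphate pH 5.9 with 10mM sodium taurocholate, 0.01% tween-20; 40 min RT, NaOH/glycine stop; fluorescence Ex 365/Em 440; AC50 from a titration from 0.6 nM upwards.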

Assay [3] addresses Cytochrome P450 1A2 (Homo sapiens) (UniProt P05177). In words: p450-cyp1a2 (AID 410; calls by dose curve; also: potency is read from the fitted curve at half-maximal effect). A digest of the protocol: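 O-Demethylation of luciferin 6' methyl ether by human CYP1A2 is monitored as luciferase luminescence. Substrate sits at Km (100uM); enzyme is 20nM. Values are scaled to 57 uM furafylline as maximal inhibition.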
A short description of assay [4]: Stat Signaling Pathway (AID 446; active = well fitted curve in either direction with a large enough effect, not every such curve was filed as active;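 also: ME-180 cervical cancer cells given 40 pM IL-6 alongside compound; SIE-controlled beta-lactamase reporter measured as 460/530 nm FRET emission ratio; % is scaled to controls: 0 for no effect and ±100 for the full control effect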). A digest of the protocol:
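Normalization used AC90 stimulation (300 pM IL-6) and AC90 inhibition (125 nM pan-JAK inhibitor at 40 pM IL-6). The underlying signal is SIE-driven beta-lactamase in ME-180 cells after 5 h IL-6 exposure with compound.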

Assay [5] deals with 3',5'-cyclic-AMP phosphodiesterase 4B (Homo sapiens) (UniProt Q07343). In words: qHTS Assay for Inhibitors of PDE-IV (AID 607; active = well fitted activation curve with a large enough effect in the main read-out, with a control signal flat, not every such curve was filed as active; also: % of control where 0% means no effect). Put shortly: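 HEK293 ACTOne cells with CNG channel (1000/well), endogenous PDE4; membrane potential dye, compounds up to 22.9 uM final. Fluorescence Ex 535/Em 590; RO 20-1724 (100 uM final) as reference.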
In general terms: qHTS replaces the single test concentration by a dilution series.

The target in assay [6] is Cytochrome P450 3A4 (Homo sapiens) (UniProt P08684). In words: qHTS Assay for Activators of Cytochrome P450 3A4 (AID 885). Also: nearly all actives have a fitted effect of over 65% in size. Put shortly:
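Human CYP3A4 dealkylates Luciferin-PPXE to luciferin, which luciferase detection converts to light. Substrate was at its KM (25uM), buffer 200mM KPO4, reaction 60 min at RT.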

Assay [7] in a line: AP1 Signaling Pathway (AID 357; active = well fitted curve in either direction with a large enough effect, not every such curve was filed as active; also: % is scaled to controls: 0 for no effect and ±100 for the full control effect). As to conditions: ME-180 (cervical carcinoma) AP-1-bla reporter, EGF-induced, beta-lactamase ratio, 5 h; at 7.69 µM (top of the series) unless noted. A digest of the protocol: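 AP-1-bla ME-180 cells with beta-lactamase reporter under AP-1 response element, stimulated with EC50 EGF; compounds titrated, 5 hours at 37 degrees Celsius. CCF4 read at 460/530 nm ratio; positive and negative modulators judged by AC50.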

Assay [8] in a line: qHTS profiling for inhibitors of Plasmodium falciparum proliferation (AID 504749).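 Also: 0% = DMSO vehicle and full inhibition = artemisinin control; nearly all actives have a fitted effect of over 60% in size.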 Conditions: P. falciparum in erythrocytes, SYBR Green DNA, 72 h, at 28.7 µM (top of the series). A digest of the protocol:
(§1)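 SYBR Green fluorescence of parasite DNA, read after lysis and overnight dark incubation, measured growth over 72 h in erythrocyte culture at 0.3% parasitemia and 2.5% hematocrit. Data normalised to DMSO and 0.29 uM artemisinin, with plate-drift correction.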

For another assay, the system named is AS120. The description is as above. As to conditions: P. falciparum in erythrocytes, SYBR Green DNA, 72 h; series mostly up to 28.7 µM. Put shortly: as §1
A further assay has as its system ATS189. The assay is described as above. As to conditions: P. falciparum in erythrocytes, SYBR Green DNA, 72 h; series mostly up to 28.7 µM. A digest of the protocol:
as §1

The next assay relates to CP247. The assay is described as above. Conditions: P. falciparum in erythrocytes, SYBR Green DNA, 72 h; series mostly up to 28.7 µM. A digest of the protocol:
as §1

Another assay concerns CP262. The description is as above. Conditions: P. falciparum in erythrocytes, SYBR Green DNA, 72 h; series mostly up to 28.7 µM. Put shortly:
as §1

The next assay relates to CP266. The description is as above. As to conditions: P. falciparum in erythrocytes, SYBR Green DNA, 72 h; series mostly up to 28.7 µM. Put shortly:
as §1

The next assay deals with CP286. The description is as above. Conditions: P. falciparum in erythrocytes, SYBR Green DNA, 72 h; series mostly up to 28.7 µM. A digest of the protocol: as §1
In another assay the test system is CP335. The description is as above. Conditions: P. falciparum in erythrocytes, SYBR Green DNA, 72 h; series mostly up to 28.7 µM. Put shortly: as §1
The test system of the next assay is PC49. The description is as above. Conditions: P. falciparum in erythrocytes, SYBR Green DNA, 72 h; series mostly up to 28.7 µM. A digest of the protocol:
as §1

For a further assay, the system named is W2. Described as above. As to conditions: P. falciparum in erythrocytes, SYBR Green DNA, 72 h; series mostly up to 28.7 µM. A digest of the protocol:
as §1

The nature of assay [9]: Cell Viability - MRC5 (AID 434; calls by dose curve;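 also: potency is read from the fitted curve at half-maximal effect; cells exposed to compound for 40 hours at 37 °C; potency reflects cytotoxicity seen as loss of intracellular ATP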). As to conditions: MRC5 lung fibroblast viability, qHTS. Put shortly: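 AC50 values come from Hill-equation fits of intracellular ATP loss, measured by CellTiter-Glo luminescence. Normal lung fibroblasts (MRC5) had 40 hr compound treatment at 37 C, normalized between DMSO and 100 uM tamoxifen.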
Assay [10] addresses Thyroid hormone receptor beta (Homo sapiens) (UniProt P10828). In words: qHTS assay for small molecule antagonists of thyroid hormone receptor beta signaling (AID 588547; active = well fitted inhibition curve with a large enough effect in the signal ratio, with a control signal flat, not every such curve was filed as active; the % refers to the signal ratio;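 also: cells stimulated with 0.4 nM T3 agonist during compound exposure; % is scaled to controls: 0 for no effect and ±100 for the full control effect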). Conditions: TR-UAS-bla HEK293, beta-lactamase ratio, antagonist mode, 18 h. Put shortly: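 Inhibition of T3-driven (0.4nM final) beta-lactamase reporter activity was measured over 0.59 nM to 92 uM compound after 18 h at 37 C. The cells were GripTite HEK293 TR-UAS-bla in charcoal/dextran-stripped serum, with CCF4 ratio read-out and IC50 from Hill fits.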

Each structure is given as a SMILES string. Values joined by “and” are separate entries in the source; they are usually repeats but may differ in a detail not shown here. Identical values can stand only once. Unmarked numbers belong to inactive results. Records with an inconclusive call do not appear. Active and inactive are the calls of the source. Unless noted, calls follow the shape of the dose curve; as a rule, active = well fitted curve in the direction sought with a large enough effect; inconclusive = small, poorly fitted or top-dose-only effect, or another doubt; inactive = no such curve, though single readings can be large; an effect the other way counts as inactive or inconclusive.

Chain of Cytochrome P450 3A4 (Homo sapiens) (P08684 whole entry, looked up): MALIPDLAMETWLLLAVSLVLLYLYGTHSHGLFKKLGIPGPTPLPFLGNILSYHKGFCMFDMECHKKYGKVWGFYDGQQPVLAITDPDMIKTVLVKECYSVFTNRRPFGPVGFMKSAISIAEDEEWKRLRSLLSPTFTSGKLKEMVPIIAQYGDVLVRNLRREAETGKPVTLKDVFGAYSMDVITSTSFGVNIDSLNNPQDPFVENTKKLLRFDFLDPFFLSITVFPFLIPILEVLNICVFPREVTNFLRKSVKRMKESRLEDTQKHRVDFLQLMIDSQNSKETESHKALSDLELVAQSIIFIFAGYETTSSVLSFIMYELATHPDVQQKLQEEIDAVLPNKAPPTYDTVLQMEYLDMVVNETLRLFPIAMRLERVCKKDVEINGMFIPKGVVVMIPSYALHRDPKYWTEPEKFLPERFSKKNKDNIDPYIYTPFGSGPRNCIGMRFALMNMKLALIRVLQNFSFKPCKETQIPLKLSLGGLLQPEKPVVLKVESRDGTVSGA
Chain of 3',5'-cyclic-AMP phosphodiesterase 4B (Homo sapiens) (Q07343 whole entry, looked up): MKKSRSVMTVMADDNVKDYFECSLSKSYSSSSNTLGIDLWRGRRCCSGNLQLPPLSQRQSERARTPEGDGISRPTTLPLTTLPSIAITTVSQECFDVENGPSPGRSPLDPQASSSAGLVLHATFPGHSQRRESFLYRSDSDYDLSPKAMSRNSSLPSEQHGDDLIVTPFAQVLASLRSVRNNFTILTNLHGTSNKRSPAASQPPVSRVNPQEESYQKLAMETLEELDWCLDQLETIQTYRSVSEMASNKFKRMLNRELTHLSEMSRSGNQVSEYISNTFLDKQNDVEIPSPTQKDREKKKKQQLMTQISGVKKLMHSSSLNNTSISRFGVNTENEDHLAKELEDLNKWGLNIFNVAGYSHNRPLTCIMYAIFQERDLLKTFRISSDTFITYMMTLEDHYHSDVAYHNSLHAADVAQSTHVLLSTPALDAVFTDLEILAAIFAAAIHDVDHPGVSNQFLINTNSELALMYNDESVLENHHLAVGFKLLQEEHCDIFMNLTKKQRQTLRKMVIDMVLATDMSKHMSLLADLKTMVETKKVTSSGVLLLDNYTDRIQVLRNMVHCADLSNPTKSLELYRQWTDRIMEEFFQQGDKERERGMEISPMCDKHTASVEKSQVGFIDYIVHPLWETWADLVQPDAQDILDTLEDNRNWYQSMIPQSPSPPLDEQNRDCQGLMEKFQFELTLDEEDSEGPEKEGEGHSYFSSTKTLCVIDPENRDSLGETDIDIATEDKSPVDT
Chain of Lysosomal acid glucosylceramidase (Homo sapiens) (P04062 whole entry, looked up): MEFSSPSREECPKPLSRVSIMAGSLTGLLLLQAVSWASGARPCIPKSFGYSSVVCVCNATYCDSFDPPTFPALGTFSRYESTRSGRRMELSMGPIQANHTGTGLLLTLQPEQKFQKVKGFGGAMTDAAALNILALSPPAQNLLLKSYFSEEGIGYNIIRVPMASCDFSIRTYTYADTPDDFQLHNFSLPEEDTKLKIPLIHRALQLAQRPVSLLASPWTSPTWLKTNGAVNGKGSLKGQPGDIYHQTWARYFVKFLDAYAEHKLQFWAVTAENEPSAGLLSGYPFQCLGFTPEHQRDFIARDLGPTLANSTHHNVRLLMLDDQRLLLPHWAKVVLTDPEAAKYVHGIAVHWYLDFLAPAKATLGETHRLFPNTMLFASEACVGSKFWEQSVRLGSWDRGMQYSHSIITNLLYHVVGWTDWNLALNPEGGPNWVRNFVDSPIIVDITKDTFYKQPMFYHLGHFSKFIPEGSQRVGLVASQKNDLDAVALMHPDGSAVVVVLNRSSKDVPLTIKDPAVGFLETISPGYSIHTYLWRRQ
Chain of Thyroid hormone receptor beta (Homo sapiens) (P10828 whole entry, looked up): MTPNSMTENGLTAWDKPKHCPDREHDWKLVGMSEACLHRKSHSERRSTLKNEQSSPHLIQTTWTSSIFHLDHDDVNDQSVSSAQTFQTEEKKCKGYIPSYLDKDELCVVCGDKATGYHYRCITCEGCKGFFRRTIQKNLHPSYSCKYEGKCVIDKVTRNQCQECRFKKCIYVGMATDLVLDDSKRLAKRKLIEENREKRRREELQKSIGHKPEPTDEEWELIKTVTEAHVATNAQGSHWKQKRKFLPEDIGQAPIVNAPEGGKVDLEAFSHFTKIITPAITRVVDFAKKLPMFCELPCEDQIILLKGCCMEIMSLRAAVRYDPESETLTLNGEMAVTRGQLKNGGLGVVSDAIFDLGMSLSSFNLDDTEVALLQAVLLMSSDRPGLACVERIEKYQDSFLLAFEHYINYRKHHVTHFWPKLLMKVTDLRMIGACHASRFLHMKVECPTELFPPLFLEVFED
Chain of Cytochrome P450 1A2 (Homo sapiens) (P05177 whole entry, looked up): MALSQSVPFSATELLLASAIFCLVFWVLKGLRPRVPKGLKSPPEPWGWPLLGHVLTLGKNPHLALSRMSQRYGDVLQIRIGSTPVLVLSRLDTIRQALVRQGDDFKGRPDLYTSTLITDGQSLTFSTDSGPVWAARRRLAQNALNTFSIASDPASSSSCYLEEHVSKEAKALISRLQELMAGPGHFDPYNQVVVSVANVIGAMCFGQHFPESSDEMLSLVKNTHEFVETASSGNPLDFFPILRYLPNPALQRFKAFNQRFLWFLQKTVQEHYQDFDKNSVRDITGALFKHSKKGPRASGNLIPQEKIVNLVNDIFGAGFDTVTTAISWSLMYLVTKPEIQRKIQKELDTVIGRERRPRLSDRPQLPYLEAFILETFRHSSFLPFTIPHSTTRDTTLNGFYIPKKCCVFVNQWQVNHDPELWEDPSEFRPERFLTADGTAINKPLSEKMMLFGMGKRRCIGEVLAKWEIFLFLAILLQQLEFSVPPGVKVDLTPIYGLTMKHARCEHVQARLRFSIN

With `O=C(O)CC(C(=O)O)C(CC(=O)O)C(=O)O` (centres undefined), in assay [1], the Potency result was “inactive”.
With `COc1ccc2[nH]cc(CCNc3ncncc3-c3ccccc3C)c2c1`, the Potency in assay [2] is more than 11.4 µM; in [3], 0.631 µM (active). In addition, the outcome in [4] and in assay [6] was inactive. The Potency result in [5] is “inactive”.
With `CN(C)c1nc(-c2ccc3c(c2)OCO3)nc2ccccc12`, the Potency in [2] is more than 11.4 µM. For the same compound, the activity change, negative = inhibition in [7] was 9.5%. Moreover, the outcome in assay [4] was inactive. The Potency result in assay [5] is “inactive”.
Turning to `C1OCOCO1`, the activity, negative = inhibition is -0.0178% in assay [8] (parasite line A) and 3.44% in assay [8] (parasite line B). Moreover, the Potency result in the assay on AS120, in the assay on ATS189, with CP247, with CP262, in the assay with CP266 and in the assay on CP286 was “inactive” each time. The Potency entry in the assay with CP335, in the assay with PC49 and in the assay on W2 was “inactive” in each case.
Regarding `CC(=O)NCCNc1nc(-c2cccc(C#N)c2)nc2ccccc12`, the Potency in assay [2] is more than 11.4 µM. Also, the activity change, negative = inhibition in assay [7] is 2.77%. Moreover, the result in assay [4] was inactive. Besides, the Potency entry in [5] was “inactive”.
For the compound `COc1cccc(-c2ccc3ncnc(NCc4ccc(OC)cc4OC)c3c2)c1`, the Potency in [2] is more than 11.4 µM; in [3], 2.51 µM (active). In addition, the compound was called inactive in assay [4] and in assay [6].
Take `CN(C)c1ccc(-c2cncnc2NCCc2cnc[nH]2)cc1`: the activity change, negative = inhibition in assay [7] is -28.6%. Besides, the compound was called inactive in [4]. For the same compound, the Potency result in [5] is “inactive”.
`C/C=C\c1ccc(OC)cc1`: the Potency entry (in assay [1]; in the assay on AS120; in the assay on ATS189; in the assay with CP247; in the assay on CP262; in the assay with CP266) was “inactive” in each case. Also, the Potency result in the assay on CP286, in the assay on CP335, with PC49 and in the assay with W2 was “inactive” in each case. Moreover, the activity, negative = inhibition is -0.333% in assay [8] (parasite line A) and -2.16% in assay [8] (parasite line B).
For the compound `COc1ccccc1CNc1nc(-c2ccc(C(=O)N(C)C)cc2)nc2ccccc12`, the Potency in [2] was more than 11.4 µM. The outcome in [4] was inactive.
On to `CC1(C)CC(N=C=O)CC(C)(CN=C=O)C1` (centres undefined), for which, in assay [9], the Potency is more than 92 µM.
For the compound `COc1cccc(-c2nc(N(C)C)c3ccccc3n2)c1`, the values for the Potency in [2] and in assay [3] were more than 11.4 µM and 0.251 µM (active), respectively. In assay [7], the activity change, negative = inhibition was 15.5%. Moreover, the Potency entry in [5] was “inactive”. The compound was classed as inactive in assay [6].
With `NC1=NC(S)C2N=CN=C2N1` (centres undefined), the activity, negative = inhibition in assay [8] (parasite line A) was 3.76%; in assay [8] (parasite line B), -5.29%. The Potency result in the assay on AS120, with ATS189, with CP247, with CP262, with CP266 and in the assay on CP286 was “inactive” each time. Moreover, the Potency result with CP335, in the assay with PC49 and in the assay on W2 was “inactive” in each case.
`Cc1ccccc1-c1ccc2ncnc(NCCN3CCOCC3)c2c1`: the activity change, negative = inhibition in assay [7] was 13.8%. Moreover, the compound was called inactive in assay [4].
In the case of `COc1cccc(Cn2c(=O)cnc3cnc(N(C)C)nc32)c1`, the Potency is more than 11.4 µM in assay [2] and 6.31 µM (active) in [3]. In addition, in assay [7], the activity change, negative = inhibition is -10.4%. Besides, the compound was called inactive in assay [4] and in assay [6].
`CN1CCN(c2nc(-c3cccnc3)nc3ccccc23)CC1`: in assay [2], the Potency is more than 11.4 µM. In addition, in [7], the activity change, negative = inhibition was 5.32%. Also, in assay [6], the compound was classed as inactive.
Take `COc1ccccc1CNc1nc(-c2ccoc2)nc2ccccc12`: the activity change, negative = inhibition in assay [7] is 7.68%. In assay [4], the compound was called inactive.
`ClCCCl`: the Potency in assay [9] was more than 92 µM. Moreover, the activity change % (negative = inhibition) in assay [10] is 4.14% and 2.63% and 8.67%.
In the case of `Clc1cc(Cl)c(Cl)c(Cl)c1Cl`, the activity change % (negative = inhibition) in assay [10] is 4.53% and 17.6%.
As to `OCCNCCO`, the Potency in [9] was more than 92 µM.
